{"source": "the supplement of paper PMC10037445", "key": {"RAW-Dual [1]": {"tested_on": "RAW-Dual", "experiment": "IRF Lucia reporter activity, fold change vs agonist alone; cytotoxicity flag (confluency mask): not cytotoxic; higher = enhanced IRF activity", "method_in_brief": "(§1)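 Supernatant from RAW-Dual macrophages was read after 20 hours for IRF by QuantiLuc luminescence and for NF-κB by QuantiBlue absorbance at 620 nm. The cells (50,000 cells/well in DMEM, 384-well plates, 37 °C, 5% CO2) had received 50 nL of library stock by pin tool and, 1 h later, a PRR agonist. Reporter activity is expressed relative to agonist-alone wells as fold change, and wells were flagged cytotoxic if IncuCyte confluency was under 70% of agonist controls in both mask sets.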"}, "RAW-Dual [2]": {"tested_on": "RAW-Dual", "experiment": "IRF Lucia reporter activity, fold change vs agonist alone; higher = enhanced IRF activity", "conditions": "library stock concentration (final ~1000-fold dilution): 10 mM, agonist: MPLA (TLR4) […]", "method_in_brief": "as §1"}, "RAW-Dual [3]": {"tested_on": "RAW-Dual", "experiment": "IRF Lucia reporter activity, fold change vs agonist alone; cytotoxicity flag (confluency mask): cytotoxic (confluency <70% of control); higher = enhanced IRF activity", "method_in_brief": "as §1"}, "[4]": {"conditions": "agonist: 3'3'-cGAMP (STING) 10 ug/mL"}, "[5]": {"conditions": "cytotoxicity flag (confluency mask): not cytotoxic"}, "[6]": {"conditions": "cytotoxicity flag (confluency mask): cytotoxic (confluency <70% of control)"}}, "note": "“And” between values parts separate entries of the source, which are not always exact repeats. Equal entries are not always repeated. ± gives the standard deviation of the averaged measurements. In all, about 2,900 compounds were measured (“IRF Lucia reporter activity, fold change vs agonist alone”: median about 0.9, highest 2% from about 2.8 on). This is one part of a sample in which the highest values are shown more often than they occur."}
{"smiles": "COc1ccc(CC(=O)Nc2nc3c(s2)CCc2ccccc2-3)cc1OC", "note": "(library stock concentration (final ~1000-fold dilution): 10 mM)", "values": [{"measurement": "IRF Lucia reporter activity", "setting": "RAW-Dual [1]; [4]", "value": 0.989}, {"measurement": "IRF Lucia reporter activity", "setting": "RAW-Dual [1]; agonist: LPS (TLR4) 0.1 ug/mL", "value": 0.961}]}
{"smiles": "COc1cccc(C=NCCN=Cc2cccc(OC)c2[O-])c1[O-].[Cl-].[Mn+2]", "note": "(library stock concentration (final ~1000-fold dilution): 10 mM)", "values": [{"measurement": "IRF Lucia reporter activity", "setting": "RAW-Dual [1]; [4]", "value": 1.06}, {"measurement": "IRF Lucia reporter activity", "setting": "RAW-Dual [1]; agonist: LPS (TLR4) 0.1 ug/mL", "value": 0.762}]}
{"smiles": "COc1cccc(C=NCCN=Cc2cccc(OC)c2[O-])c1[O-].[Cl-].[Mn+2]", "values": [{"measurement": "IRF Lucia reporter activity", "setting": "RAW-Dual [2]; [5]", "value": 0.946}]}
{"smiles": "CCOc1cc(N2CCC(O)CC2)ccc1Nc1ncc2c(n1)N(C)c1ccccc1C(=O)N2C", "values": [{"measurement": "IRF Lucia reporter activity", "setting": "RAW-Dual [2]; [5]", "value": 0.32}]}
{"smiles": "CCOc1cc(N2CCC(O)CC2)ccc1Nc1ncc2c(n1)N(C)c1ccccc1C(=O)N2C", "note": "(library stock concentration (final ~1000-fold dilution): 10 mM)", "values": [{"measurement": "IRF Lucia reporter activity", "setting": "RAW-Dual [1]; [4]", "value": 0.518}, {"measurement": "IRF Lucia reporter activity", "setting": "RAW-Dual [1]; agonist: LPS (TLR4) 0.1 ug/mL", "value": 0.253}]}
{"smiles": "CN1c2ccccc2C(=O)Nc2cnc(Nc3ccc(N4CCC(O)CC4)cc3)nc21", "note": "(library stock concentration (final ~1000-fold dilution): 10 mM)", "values": [{"measurement": "IRF Lucia reporter activity", "setting": "RAW-Dual [1]; [4]", "value": 0.137}, {"measurement": "IRF Lucia reporter activity", "setting": "RAW-Dual [1]; agonist: LPS (TLR4) 0.1 ug/mL", "value": 0.438}]}
{"smiles": "Cc1nc(Nc2cnn(C3CCNCC3)c2)nc2c1N(C)C(=O)c1cc3ccccc3cc1N2C", "values": [{"measurement": "IRF Lucia reporter activity", "setting": "RAW-Dual [2]; [6]", "value": 3.71}]}
{"smiles": "Cc1nc(Nc2cnn(C3CCNCC3)c2)nc2c1N(C)C(=O)c1cc3ccccc3cc1N2C", "note": "(library stock concentration (final ~1000-fold dilution): 10 mM)", "values": [{"measurement": "IRF Lucia reporter activity", "setting": "RAW-Dual [3]; [4]", "value": 1.96}, {"measurement": "IRF Lucia reporter activity", "setting": "RAW-Dual [3]; agonist: LPS (TLR4) 0.1 ug/mL", "value": 3.05}]}
{"smiles": "COc1cc(C(=O)O)ccc1NC(=O)C1NC(CC(C)(C)C)C(C#N)(c2ccc(Cl)cc2F)C1c1cccc(Cl)c1F", "note": "(stereo not given)", "values": [{"measurement": "IRF Lucia reporter activity", "setting": "RAW-Dual [2]; [5]", "value": 0.67}]}
{"smiles": "COc1cc(C(=O)O)ccc1NC(=O)C1NC(CC(C)(C)C)C(C#N)(c2ccc(Cl)cc2F)C1c1cccc(Cl)c1F", "note": "(stereo not given) (library stock concentration (final ~1000-fold dilution): 10 mM)", "values": [{"measurement": "IRF Lucia reporter activity", "setting": "RAW-Dual [1]; [4]", "value": 0.62}, {"measurement": "IRF Lucia reporter activity", "setting": "RAW-Dual [1]; agonist: LPS (TLR4) 0.1 ug/mL", "value": 0.186}]}
{"smiles": "CC(C)(C)CC1NC(C(=O)NC2CCC(O)CC2)C(c2cccc(Cl)c2F)C12C(=O)Nc1cc(Cl)ccc12", "note": "(stereo not given) (library stock concentration (final ~1000-fold dilution): 10 mM)", "values": [{"measurement": "IRF Lucia reporter activity", "setting": "RAW-Dual [3]; [4]", "value": 0.342}, {"measurement": "IRF Lucia reporter activity", "setting": "RAW-Dual [3]; agonist: LPS (TLR4) 0.1 ug/mL", "value": 3.33}]}
{"smiles": "O=c1cc(-c2ccccc2)oc2cc(OC3OC(CO)C(O)C(O)C3O)c(O)c(O)c12", "note": "(stereo not given) (library stock concentration (final ~1000-fold dilution): 10 mM)", "values": [{"measurement": "IRF Lucia reporter activity", "setting": "RAW-Dual [1]; [4]", "value": 0.862}, {"measurement": "IRF Lucia reporter activity", "setting": "RAW-Dual [1]; agonist: LPS (TLR4) 0.1 ug/mL", "value": 0.849}]}
{"smiles": "CC(Nc1ncnc2[nH]cnc12)c1cc2cccc(Cl)c2c(=O)n1-c1ccccc1", "note": "(stereo not given)", "values": [{"measurement": "IRF Lucia reporter activity", "setting": "RAW-Dual [2]; [5]", "value": 1.42}]}
{"smiles": "CC(Nc1ncnc(N)c1C#N)c1cc2cccc(-c3ccc(=O)n(C)c3)c2c(=O)n1C(C)C", "note": "(stereo not given)", "values": [{"measurement": "IRF Lucia reporter activity", "setting": "RAW-Dual [2]; [5]", "value": 7.07}]}
{"smiles": "CC(NC(=O)c1c(N)nn2cccnc12)c1cc2cccc(C#Cc3cnn(C)c3)c2c(=O)n1-c1ccccc1", "note": "(stereo not given) (library stock concentration (final ~1000-fold dilution): 10 mM)", "values": [{"measurement": "IRF Lucia reporter activity", "setting": "RAW-Dual [1]; [4]", "value": 0.813}, {"measurement": "IRF Lucia reporter activity", "setting": "RAW-Dual [1]; agonist: LPS (TLR4) 0.1 ug/mL", "value": 1.14}]}
{"smiles": "CC(Nc1ncnc(N)c1C#N)c1cc2cccc(-c3ccc(=O)n(C)c3)c2c(=O)n1C(C)C", "note": "(stereo not given) (library stock concentration (final ~1000-fold dilution): 10 mM)", "values": [{"measurement": "IRF Lucia reporter activity", "setting": "RAW-Dual [1]; [4]", "value": 1.14}, {"measurement": "IRF Lucia reporter activity", "setting": "RAW-Dual [1]; agonist: LPS (TLR4) 0.1 ug/mL", "value": 8.45}]}
{"smiles": "CC(Nc1ncnc2[nH]cnc12)c1cc2cccc(Cl)c2c(=O)n1-c1ccccc1", "note": "(stereo not given) (library stock concentration (final ~1000-fold dilution): 10 mM)", "values": [{"measurement": "IRF Lucia reporter activity", "setting": "RAW-Dual [1]; [4]", "value": 0.659}, {"measurement": "IRF Lucia reporter activity", "setting": "RAW-Dual [1]; agonist: LPS (TLR4) 0.1 ug/mL", "value": 0.799}]}
{"smiles": "Cl.Fc1ccc(C2CCNCC2COc2ccc3c(c2)OCO3)cc1", "note": "(stereo not given)", "values": [{"measurement": "IRF Lucia reporter activity", "setting": "RAW-Dual [2]; [5]", "value": 1.35}]}
{"smiles": "Cl.Fc1ccc(C2CCNCC2COc2ccc3c(c2)OCO3)cc1", "note": "(stereo not given) (library stock concentration (final ~1000-fold dilution): 10 mM)", "values": [{"measurement": "IRF Lucia reporter activity", "setting": "RAW-Dual [1]; [4]", "value": 0.928}, {"measurement": "IRF Lucia reporter activity", "setting": "RAW-Dual [1]; agonist: LPS (TLR4) 0.1 ug/mL", "value": 1.02}]}
{"smiles": "OCC1=CC(O)C2C=COC(OC3OC(CO)C(O)C(O)C3O)C12", "note": "(stereo not given) (library stock concentration (final ~1000-fold dilution): 10 mM)", "values": [{"measurement": "IRF Lucia reporter activity", "setting": "RAW-Dual [1]; [4]", "value": 1.05}, {"measurement": "IRF Lucia reporter activity", "setting": "RAW-Dual [1]; agonist: LPS (TLR4) 0.1 ug/mL", "value": 1.37}]}
{"smiles": "OCC1=CC(O)C2C=COC(OC3OC(CO)C(O)C(O)C3O)C12", "note": "(stereo not given)", "values": [{"measurement": "IRF Lucia reporter activity", "setting": "RAW-Dual [2]; [5]", "value": 1.01}]}
{"smiles": "c1ccc2c(CCNc3ccc(Nc4ccncc4)cc3)c[nH]c2c1", "values": [{"measurement": "IRF Lucia reporter activity", "setting": "RAW-Dual [2]; [5]", "value": 2.97}]}
{"smiles": "c1ccc2c(CCNc3ccc(Nc4ccncc4)cc3)c[nH]c2c1", "note": "(library stock concentration (final ~1000-fold dilution): 10 mM)", "values": [{"measurement": "IRF Lucia reporter activity", "setting": "RAW-Dual [1]; [4]", "value": 0.706}, {"measurement": "IRF Lucia reporter activity", "setting": "RAW-Dual [1]; agonist: LPS (TLR4) 0.1 ug/mL", "value": 0.612}]}
{"smiles": "O=C(O)CCc1c[nH]c2ccccc12", "note": "(library stock concentration (final ~1000-fold dilution): 10 mM)", "values": [{"measurement": "IRF Lucia reporter activity", "setting": "RAW-Dual [1]; [4]", "value": 0.921}, {"measurement": "IRF Lucia reporter activity", "setting": "RAW-Dual [1]; agonist: LPS (TLR4) 0.1 ug/mL", "value": 1.18}]}
{"smiles": "OCc1c[nH]c2ccccc12", "values": [{"measurement": "IRF Lucia reporter activity", "setting": "RAW-Dual [2]; [5]", "value": "1.07 ± 0.022"}]}
{"smiles": "OCc1c[nH]c2ccccc12", "note": "(library stock concentration (final ~1000-fold dilution): 10 mM)", "values": [{"measurement": "IRF Lucia reporter activity", "setting": "RAW-Dual [1]; [4]", "value": "0.803 and 0.565"}, {"measurement": "IRF Lucia reporter activity", "setting": "RAW-Dual [1]; agonist: LPS (TLR4) 0.1 ug/mL", "value": "0.839 and 0.758"}]}
{"smiles": "CN1CC2c3ccccc3Oc3ccc(Cl)cc3C2C1.O=C(O)/C=C\\C(=O)O", "note": "(stereo not given)", "values": [{"measurement": "IRF Lucia reporter activity", "setting": "RAW-Dual [2]; [6]", "value": 1.95}]}
{"smiles": "CN1CC2c3ccccc3Oc3ccc(Cl)cc3C2C1.O=C(O)/C=C\\C(=O)O", "note": "(stereo not given) (library stock concentration (final ~1000-fold dilution): 10 mM)", "values": [{"measurement": "IRF Lucia reporter activity", "setting": "RAW-Dual [3]; [4]", "value": 0.746}, {"measurement": "IRF Lucia reporter activity", "setting": "RAW-Dual [3]; agonist: LPS (TLR4) 0.1 ug/mL", "value": 0.716}]}
